Values without a mark were called inactive. Activity calls are given as the source filed them. Calls come from the whole dose curve; as a rule, active = well fitted cell-killing curve with a large enough effect; inconclusive = small, poorly fitted or top-dose-only effect; inactive = flat fitted curve, though single readings scatter.
assay: Cell Viability - LYMP1-003 - Assay at 24 hr (AID 963); conditions: LYMP1-003 lymphoblastoid cell viability; series mostly up to 92.2 µM; viability change, negative = cytotoxic: at the top concentration;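 for viability change, negative = cytotoxic: plate controls were DMSO only for no effect and tetraoctylammonium bromide positive control for full effect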
From the text: NIH Chemical Genomics Center [NCGC]
NIH Molecular Libraries Screening Centers Network [MLSCN]
National Institutes of Environmental Health Sciences [NIEHS]
National Toxicology Program [NTP]
We have developed a 1536-well cell-based assay for quantitative high throughput screening (qHTS) against a number of cell lines to determine in vitro cytotoxicity of small molecules. This particular assay uses a human lymphoblastoid cell line (LYMP1-003) purchased from Coriell Institute for Medical Research.
NCGC Assay Protocol Summary:
The CellTiter-Glo luminescent cell viability assay (Promega) is a homogeneous method to measure the number of viable cells in culture. The end point readout of this assay is based on quantitation of intracellular ATP, an indicator of metabolic activity, using the luciferase reaction. Luciferase catalyzes the oxidation of beetle Luciferin to oxyluciferin and light in the presence of ATP. The luminescent signal is proportional to amount of ATP present.
Using the CellTiter-Glo luminescent cell viability assay, the amount of cellular ATP was measured in the lymphoblastoid cell line with complete culture medium following compound treatment for 24 hours. The assay was performed in opaque white Kalypsys 1536-well plates. In the screen, tetraoctylammonium bromide was used as positive control. Library compounds were measured for their ability to cause acute toxicity in the cell line, as reflected by a decrease in intracellular ATP levels, in a concentration-dependent manner. […] AC50 values were determined from concentration-response data modeled with the standard Hill equation.
qHTS protocol for CellTiter Glo lymphoblastoid cellular assay
[Step] [Parameter] [Value] [Description]
1. Reagent; 5 uL; 2500 lymphoblastoid cells/well
2. Time; 5 hr; 37 C incubation
4. Controls; 23 nL; Tetraoctylammonium bromide 6.4pM to 92 uM
5. Time; 24 hr; 37 C incubation
6. Reagent; 5 uL; CellTiter Glo reagent
7. Time; 30 min; Room Temperature
8. Detection; Luminescence; Viewlux plate reader
Keywords: cell viability, cytotoxicity, lymphoblastoid cell line, luminescence, NTPHTS, NTPHTS_NCGC, NIEHS, DSSTox, MLSMR, MLSCN, NIH Roadmap, qHTS, NCGC
Potency is the fitted concentration of half-maximal effect.

| Compound | viability change, negative = cytotoxic [%] | Potency |
| --- | --- | --- |
| CCCC(=O)c1cc(O)c(O)cc1O | -7.52 | – |
| CCCCCCCCCCCCCCCC[n+]1ccccc1 | – | 20 µM (active) |
| O=C(NO)c1ccccc1 | -6.09 | – |
| Brc1ccccc1-c1ccccc1 | 3.39 | – |
| Nc1cccc2c(N)cccc12 | -11 | – |
| C1=CC2C3C=CC(C3)C2C1 (stereo unspecified) | -7.26 | – |
| Nc1c2ccccc2nc2ccccc12 | – | 25.1 µM (active) |
| Oc1ccccc1 | 5.25 | – |
| OCc1c[nH]c2ccccc12 | -1.06 | – |
| CCCCC(CC)COC(=O)c1ccccc1C(=O)O (stereo unspecified) | -6.04 | – |
| O=C(c1ccccc1)c1ccccc1 | 1.02 | – |
| Nc1ccc(O)cc1 | – | 50.1 µM (active) |
| Cc1cc(C(C)(C)C)c(O)c(C(C)(C)C)c1 | -1.07 | – |
| Cc1ccc(O)cc1 | -8.63 | – |
| CC(C)(C)c1ccc(O)c(O)c1 | -21.5 | – |
| O=C(Oc1ccccc1)c1ccccc1O | 0.0014 | – |
| COc1cc(C=O)ccc1O | -0.356 | – |
| CC(C)(c1ccc(O)cc1)c1ccc(O)cc1 | – | inactive |
| CC(C)C(C)(C)C(C)(C)C(C)(C)S | -2.38 | – |
| CC(=O)OC/C=C(C)/C=C/C=C(C)/C=C/C1=C(C)CCCC1(C)C | -14.9 | – |
| c1ccc2occc2c1 | -2.66 | – |

Source: PubChem BioAssay (NCATS)
